Results taken from PubChem BioAssay (EPA / NIEHS).
Results filed as inconclusive are left out. The source made the active and inactive calls. How the source made its calls, unless noted: active means hit-call score of the fitted dose curve at least 0.9, where 1 is the maximum; inactive means score below 0.9.

Key:
[1] = read-out: Monocyte Chemoattractant Protein-1 (MCP1), CCL2 (gene 6347); assay: BSK_SAg_MCP1: BioMAP Diversity Plus: SAg Assay for Monocyte Chemoattractant Protein-1 (MCP1) Biomarker Activity (AID 2283090); details: primary human HUVEC with PBMC; actives raise or lower the signal
In short: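 MCP-1 levels in the endothelial–PBMC SAg co-culture were quantified by ELISA at 24 h post-dosing; both increases and decreases versus DMSO scored. Cytotoxicity monitored by SRB total protein in parallel cultures.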

[2] = read-out: E-selectin (Homo sapiens) (UniProt P16581); assay: BSK_SAg_Eselectin: BioMAP Diversity Plus: SAg Assay for Eselectin Biomarker Activity (AID 2283091); details: primary human HUVEC with PBMC; actives raise or lower the signal
In short: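 Human umbilical vein endothelial cells co-cultured with peripheral blood mononuclear cells, SAg system. E-selectin is measured by ELISA 24 h after dosing and fitted bidirectionally against DMSO. Cytotoxicity is checked by SRB staining of parallel cultures.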

[3] = read-out: Monokine induced gamma interferon (MIG), CXCL9 (gene 4283); assay: BSK_SAg_MIG: BioMAP Diversity Plus: SAg Assay for Monokine induced gamma interferon (MIG) Biomarker Activity (AID 2283092); details: primary human HUVEC with PBMC; actives raise or lower the signal
In short: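 Values reflect bidirectional fitting of ELISA-measured MIG against DMSO vehicle, taken 24 h after dosing of a co-culture of human umbilical vein endothelial cells and peripheral blood mononuclear cells.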

[4] = BSK_SAg_PBMCCytotoxicity: PBMC Cytotoxicity Assessment in the BioMAP Diversity Plus: SAg Assay (AID 2283093); details: primary human HUVEC with PBMC;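 further: PBMC viability measured as Alamar Blue reduction fluorescence at 546/580 nm; fitted both ways against DMSO so a hit may be loss or gain of signal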;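 on AC50: PBMC superantigen activated with SEB plus TSST-1 one hour after compound addition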
In short: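 Human umbilical vein endothelial cells co-cultured with PBMC; PBMC (75,000/well) pre-treated with compound 1 h, then activated with SEB and TSST-1 (20 ng/mL final each) for 90 h. Alamar Blue added 6 h, fluorescence 546/580 nm; bidirectional fit versus DMSO.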

[5] = BSK_SAg_Proliferation: Cell Proliferation Assessment in the BioMAP Diversity Plus: SAg Assay (AID 2283095); details: primary human HUVEC with PBMC
In short: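 Human umbilical vein endothelial cells co-cultured with PBMC; sulforhodamine B total-protein staining (0.1% SRB after 10% TCA fixation, absorbance 560 nm) at 96 h in sub-confluent culture. Fitted bidirectionally against DMSO.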

[6] = BSK_SAg_SRB: Viability Assessment in the BioMAP Diversity Plus: SAg Assay (AID 2283096); details: primary human HUVEC with PBMC;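 further: cells read one day after compound addition; hits may be either gain or loss of signal compared with DMSO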
In short: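 Endothelial/PBMC primary human co-culture; compound 24 h; fix 10% TCA, stain 0.1% SRB, A560; protein content as cytotoxicity proxy; bidirectional curve fit, DMSO = baseline.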

[7] = target: human CYP1A1, CYP1A1 (gene 1543) (UniProt P04798); assay: NVS_ADME_hCYP1A1: NovaScreen (NVS) CYP450-related Enzyme Activity (ADME) Assay for human CYP1A1 (AID 2283100; active means hit-call score of the fitted dose curve at least 0.9, where 1 is the maximum)
In short: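 Recombinant CYP1A1 with a fluorogenic substrate, cell-free, read 1 h after dosing; acetonitrile as negative control. Single-concentration screen at 10 uM in duplicate, then concentration-response up to 20 uM for chemicals meeting ~30% inhibition threshold.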

[8] = target: Cytochrome P450 3A4 (Homo sapiens) (UniProt P08684); assay: NVS_ADME_hCYP3A4: NovaScreen (NVS) CYP450-related Enzyme Activity (ADME) Assay for human CYP3A4 (AID 2283110; active means hit-call score of the fitted dose curve at least 0.9, where 1 is the maximum)
In short: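 Cell-free assay using insect-cell-expressed human CYP3A4 with a fluorogenic substrate; fluorescence intensity was read 0.33 hour after dosing. Loss of signal relative to acetonitrile vehicle indicated inhibition. Primary single-concentration screen at 10 uM, in duplicate, then concentration series.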

[9] = target: Cytochrome P450 2C19 (Homo sapiens) (UniProt P33261); assay: NVS_ADME_hCYP2C19: NovaScreen (NVS) CYP450-related Enzyme Activity (ADME) Assay for human CYP2C19 (AID 2283113; active means hit-call score of the fitted dose curve at least 0.9, where 1 is the maximum;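 further: potency for inhibition seen as loss of fluorescent signal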)
In short: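 Cell-free recombinant human CYP2C19 from insect cells, fluorescent substrate; activity read by fluorescence intensity 1 h after dosing. Primary screen in duplicate at 10 uM; actives retested in concentration series. Signal loss versus acetonitrile negative control.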

[10] = target: human AKT serine/threonine Kinase 1 (AKT1), AKT1 (gene 207) (UniProt P31749); assay: NVS_ENZ_hAKT1: NovaScreen (NVS) Enzymatic Assay for human AKT serine/threonine Kinase 1 (AKT1) (AID 2283138; active means hit-call score of the fitted dose curve at least 0.9, where 1 is the maximum)
In short: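 Recombinant human AKT1 with a specific substrate, product separated by electrophoretic mobility shift, read after 1 h. Compounds at 25 uM in duplicate, then concentration-response up to 50 uM for hits; inhibition relative to DMSO.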

[11] = read-out: Interleukin-8 (IL8), CXCL8 (gene 3576); assay: BSK_SAg_IL8: BioMAP Diversity Plus: SAg Assay for Interleukin-8 (IL8) Biomarker Activity (AID 2283094); details: primary human HUVEC with PBMC; actives raise or lower the signal
In short: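 Human umbilical vein endothelial cells co-cultured with PBMC, stimulated with superantigen; IL-8 measured by ELISA 24 h after chemical dosing. Bidirectional fitting versus DMSO; SRB staining in parallel cultures tracks cytotoxicity.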

[12] = target: human Acid Phosphatase 1 (ACP1), ACP1 (gene 52) (UniProt P24666); assay: NVS_ENZ_hACP1: NovaScreen (NVS) Enzymatic Assay for human Acid Phosphatase 1 (ACP1) (AID 2283136; active means hit-call score of the fitted dose curve at least 0.9, where 1 is the maximum)
In short: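 Recombinant enzyme expressed in Sf9 cells, tested cell-free; activity read by fluorescence with electrophoretic mobility shift separation of substrate and product, 1.5 h after dosing. Primary screen in duplicate at 25 uM, actives then run in concentration series; loss of signal versus DMSO.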

Measured: AC50

human AKT serine/threonine Kinase 1 (AKT1), AKT1 (gene 207), sequence (P31749 whole entry, looked up): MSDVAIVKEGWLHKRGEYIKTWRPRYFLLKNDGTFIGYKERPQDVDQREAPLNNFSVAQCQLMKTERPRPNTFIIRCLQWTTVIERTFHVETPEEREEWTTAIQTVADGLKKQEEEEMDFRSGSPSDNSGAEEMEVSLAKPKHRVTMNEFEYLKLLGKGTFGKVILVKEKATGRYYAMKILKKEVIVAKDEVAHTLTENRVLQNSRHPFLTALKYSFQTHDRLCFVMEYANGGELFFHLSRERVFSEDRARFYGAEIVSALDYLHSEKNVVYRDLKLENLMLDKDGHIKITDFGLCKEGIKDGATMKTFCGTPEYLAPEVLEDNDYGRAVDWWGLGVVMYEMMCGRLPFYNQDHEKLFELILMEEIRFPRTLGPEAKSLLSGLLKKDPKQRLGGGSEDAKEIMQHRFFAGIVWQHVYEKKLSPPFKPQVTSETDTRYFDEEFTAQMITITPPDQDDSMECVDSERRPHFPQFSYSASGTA
E-selectin (Homo sapiens), sequence (P16581 whole entry, looked up): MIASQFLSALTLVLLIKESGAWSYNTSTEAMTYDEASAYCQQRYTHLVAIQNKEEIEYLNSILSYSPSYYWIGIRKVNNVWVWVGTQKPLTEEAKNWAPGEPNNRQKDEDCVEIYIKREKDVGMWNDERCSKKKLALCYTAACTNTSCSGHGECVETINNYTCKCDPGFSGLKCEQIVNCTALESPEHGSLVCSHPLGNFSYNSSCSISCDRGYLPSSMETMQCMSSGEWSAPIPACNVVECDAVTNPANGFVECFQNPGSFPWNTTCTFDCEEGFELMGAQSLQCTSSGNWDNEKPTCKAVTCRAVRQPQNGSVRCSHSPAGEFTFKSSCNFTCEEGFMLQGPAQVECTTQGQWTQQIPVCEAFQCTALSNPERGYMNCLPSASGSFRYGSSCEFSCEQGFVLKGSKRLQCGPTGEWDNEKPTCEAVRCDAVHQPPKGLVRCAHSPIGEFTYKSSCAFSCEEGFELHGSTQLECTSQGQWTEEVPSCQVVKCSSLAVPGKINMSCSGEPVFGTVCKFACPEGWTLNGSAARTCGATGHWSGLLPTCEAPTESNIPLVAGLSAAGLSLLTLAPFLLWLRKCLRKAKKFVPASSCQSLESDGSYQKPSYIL
human Acid Phosphatase 1 (ACP1), ACP1 (gene 52), sequence (P24666 whole entry, looked up): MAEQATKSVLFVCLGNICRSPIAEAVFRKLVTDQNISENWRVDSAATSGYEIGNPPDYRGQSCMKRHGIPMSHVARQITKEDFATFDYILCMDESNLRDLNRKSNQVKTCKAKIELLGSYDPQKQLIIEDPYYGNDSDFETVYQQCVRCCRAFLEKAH
Cytochrome P450 3A4 (Homo sapiens), sequence (P08684 whole entry, looked up): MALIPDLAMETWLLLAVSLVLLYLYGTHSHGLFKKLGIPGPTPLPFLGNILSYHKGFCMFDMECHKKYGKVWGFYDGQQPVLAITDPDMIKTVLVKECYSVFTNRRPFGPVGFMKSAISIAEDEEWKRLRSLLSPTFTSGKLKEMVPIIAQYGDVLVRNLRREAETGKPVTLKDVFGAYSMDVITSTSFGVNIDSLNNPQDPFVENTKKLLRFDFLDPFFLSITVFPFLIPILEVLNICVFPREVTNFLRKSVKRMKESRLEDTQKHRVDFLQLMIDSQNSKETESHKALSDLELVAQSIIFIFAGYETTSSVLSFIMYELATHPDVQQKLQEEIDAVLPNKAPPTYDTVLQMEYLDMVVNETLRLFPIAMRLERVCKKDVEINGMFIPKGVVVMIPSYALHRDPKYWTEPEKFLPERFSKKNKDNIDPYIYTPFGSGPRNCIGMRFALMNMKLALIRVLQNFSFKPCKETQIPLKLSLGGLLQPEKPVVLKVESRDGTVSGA
human CYP1A1, CYP1A1 (gene 1543), sequence (P04798 whole entry, looked up): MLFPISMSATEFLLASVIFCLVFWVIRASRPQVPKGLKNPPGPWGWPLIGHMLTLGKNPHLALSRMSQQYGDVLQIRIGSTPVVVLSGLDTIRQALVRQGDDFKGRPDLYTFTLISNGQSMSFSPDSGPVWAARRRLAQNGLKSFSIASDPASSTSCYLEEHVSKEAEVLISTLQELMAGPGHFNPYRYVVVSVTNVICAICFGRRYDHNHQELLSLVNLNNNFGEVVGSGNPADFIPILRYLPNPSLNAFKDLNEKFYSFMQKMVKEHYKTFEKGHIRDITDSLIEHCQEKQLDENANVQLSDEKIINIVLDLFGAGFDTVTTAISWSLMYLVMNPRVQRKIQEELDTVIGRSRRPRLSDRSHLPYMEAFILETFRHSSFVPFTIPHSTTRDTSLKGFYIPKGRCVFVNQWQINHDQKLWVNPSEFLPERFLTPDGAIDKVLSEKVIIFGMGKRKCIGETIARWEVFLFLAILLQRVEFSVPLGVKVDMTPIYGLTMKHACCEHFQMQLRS

CCCCCCCC=O
inactive: [1] | [2] | [3] | [4] | [5] | [6]

COc1ccc(S(=O)(=O)N2C(=O)[C@@](c3ccccc3OC)(N3C[C@H](O)C[C@H]3C(=O)N(C)C)c3cc(Cl)ccc32)c(OC)c1
inactive: [1] | [3] | [4] | [7]
active: [2] 20 µM | [5] 29.4 µM | [6] 29.7 µM | [8] 4.57 µM | [9] 6.95 µM

CCCCCCCCCCCC(=O)OC
inactive: [1] | [2] | [3] | [5] | [6] | [10]
active: [4] 20 µM

NS(=O)(=O)c1cc2c(cc1Cl)NCNS2(=O)=O
inactive: [2] | [3] | [4] | [11] | [5] | [6]

C[C@]12C=CC(=O)C=C1CC[C@@H]1[C@@H]2C(=O)C[C@@]2(C)[C@H]1CC[C@]2(O)C(=O)CO
inactive: [2] | [3] | [4] | [11] | [5] | [6]

FC(F)(F)C(F)(F)C(F)(F)C(F)(F)C(F)(F)C(F)(F)CCI
inactive: [2] | [3] | [4] | [5] | [6] | [12]

O=C(OCCCCCOC(=O)c1ccccc1)c1ccccc1
inactive: [2] | [3] | [4] | [5] | [6] | [10]

NCCO
not listed: [1] | [7] | [9]
inactive: all other assays above

CN1CCCC1=O
inactive: [2] | [3] | [4] | [11] | [5] | [6]

CCCCCCCCCCCCCCCC
inactive: [2] | [3] | [4] | [11] | [5] | [6] | [10]

C1CCC(SSC2CCCCC2)CC1
inactive: [3] | [11] | [6]
active: [2] 32.7 µM | [4] 16.1 µM | [5] 15 µM
